Among the data in PubChem BioAssay (Tox21) are Potency and outcome values, retold here.

Structures are written as SMILES. Where “and” joins values, the source holds several entries; their conditions need not be identical. Equal values may be shown once. Inconclusive results are not listed. Some compounds were tested as several samples or in several runs, with calls that do not always agree. Calls of active or inactive are those of the source. Unless noted, calls come from the whole dose curve; as a rule, active = well fitted curve in the direction sought with a large enough effect in the repeat runs; inconclusive = weak or mixed curves; inactive = no such curve, though single readings can be large; an effect the other way counts as inactive or inconclusive.

A short description of assay [1]: qHTS assay for small molecules that induce genotoxicity in human embryonic kidney cells expressing luciferase-tagged ATAD5 (AID 651632). Note: nearly all actives have a fitted effect of over 15% in size. A digest of the protocol:
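Reporter cells (HEK293T) express luciferase-tagged ATAD5, a protein that accumulates after DNA damage. Treat 16 hr at 37C/5% CO2, add Amplite, wait 30 min at RT, and read luminescence.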

A short description of assay [2]: qHTS assay for small molecule agonists of the p53 signaling pathway - cell viability (AID 651633; calls by dose curve; note: series mostly up to about 83 µM; nearly all actives have a fitted effect of over 30% in size). The method, boiled down:
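p53RE-bla cells were treated with compound for 16 hours at 37 C. Cytotoxicity was then measured as CellTiter-Glo luminescence after 30 min at room temperature.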
In general terms: In qHTS, concentration-response curves come from the screen itself.

Assay [3] is described as follows: qHTS assay for small molecules that induce genotoxicity in human embryonic kidney cells expressing luciferase-tagged ATAD5 - cell viability (AID 651634; calls by dose curve; note: nearly all actives have a fitted effect of over 25% in size). The method, boiled down:
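Seeding of 2,000 HEK293T ATAD5-luciferase cells per well preceded pin-tool compound transfer. Plates sat 15.5 hr at 37C under 5% CO2, then fluorescence was read after 30 min with CellTiter-Fluor.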

A short description of assay [4]: qHTS assay for small molecule disruptors of the mitochondrial membrane potential - cell viability (AID 720634; calls by dose curve;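 note: human HepG2 liver cancer cells; series mostly up to about 83 µM; nearly all actives have a fitted effect of over 20% in size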). The method, boiled down: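 Measuring cytotoxicity alongside mitochondrial potential, the screen quantified ATP by luminescence in HepG2 cells after 1 hr compound incubation and a 30 min room-temperature CellTiter-Glo step.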
Assay [5] is described as follows: qHTS assay to test for compound auto fluorescence at 590 nm (red) in HepG2 cells (AID 720674). A digest of the protocol:
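Fluorescence at 590 nm emission following 540 nm excitation was recorded from HepG2 wells one hour after compound transfer, with DMSO-only wells as vehicle and Rose Bengal sodium equivalency as the scale.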

Assay [6] is described as follows: qHTS assay to test for compound auto fluorescence at 535 nm (green) in HepG2 cells (AID 720675).
A short description of assay [7]: qHTS assay to test for compound auto fluorescence at 460 nm (blue) in HEK293 cells (AID 720678). The method, boiled down:
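Triamterene serves as the blue fluorophore standard. Compound signal at 405/460 nm is read in HEK293 wells (2,000 cells, 10% dialyzed FBS) after overnight treatment at 37C.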

The nature of assay [8]: qHTS assay to test for compound auto fluorescence at 590 nm (red) in HEK293 cells (AID 720679). The method, boiled down: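 We plated HEK293 cells in 10% dialyzed FBS medium, let them adhere for 4-5 hr, then added 23 nL compound. Overnight at 37C and 5% CO2 preceded fluorescence measurement at 540/590nm.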
A short description of assay [9]: qHTS assay to test for compound auto fluorescence at 535 nm (green) in HEK293 cells (AID 720680).
Assay [10] in a line: qHTS assay to test for compound auto fluorescence at 460 nm (blue) in HEK293 cell free culture (AID 720681). The method, boiled down:
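Compounds were added to cell-free DMEM with 10% FBS and fluorescence read directly. The blue channel used 405 nm excitation and 460 nm emission, with triamterene as the reference fluorophore.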

Assay [11] is described as follows: qHTS assay to test for compound auto fluorescence at 535 nm (green) in HEK293 cell free culture (AID 720682). The method, boiled down:
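Read-out: 485/535 nm fluorescence intensity, calibrated against fluorescein. Medium only (DMEM + 10% FBS, no cells); test compound or DMSO vehicle added by pintool before plate reading.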

Assay [12] can be described thus: qHTS assay to test for compound auto fluorescence at 590 nm (red) in HEK293 cell free culture (AID 720683). The method, boiled down:
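Cell-free wells of DMEM with 10% FBS received compound, and intrinsic fluorescence was read at excitation/emission 540/590 nm. Values expressed as equivalence to Rose Bengal sodium.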

Assay [13] can be described thus: qHTS assay to test for compound auto fluorescence at 590 nm (red) in HepG2 cell free culture (AID 720684). A digest of the protocol: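 Compound was pinned into wells holding MEM with 10% FBS and no cells, and red fluorescence was read at Ex/Em 540/590 nm. Signal is expressed as auto fluorescence equivalency relative to Rose Bengal sodium.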
Assay [14] can be described thus: qHTS assay to test for compound auto fluorescence at 460 nm (blue) in HepG2 cell free culture (AID 720685). The method, boiled down:
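Compound (23 nL) or DMSO pinned into cell-free MEM with 10% FBS; blue fluorescence read at 405/460 nm excitation/emission, expressed as auto-fluorescence equivalency to triamterene.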

The nature of assay [15]: qHTS assay to test for compound auto fluorescence at 535 nm (green) in HepG2 cell free culture (AID 720686).
Assay [16] in a line: qHTS assay to test for compound auto fluorescence at 460 nm (blue) in HepG2 cells (AID 720687). A digest of the protocol: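 HepG2 cells in MEM with 10% FBS, attached overnight at 37 C, were exposed to compound or DMSO for 1 hr at 37 C, 5% CO2. Blue fluorescence was read at 405/460 nm, with triamterene as reference fluorophore.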
For assay [17], the target named is Glucocorticoid receptor (Homo sapiens) (UniProt P04150). As to the kind of experiment: qHTS assay to identify small molecule antagonists of the glucocorticoid receptor (GR) signaling pathway (AID 720692; active = well fitted inhibition curve with a large enough effect in the signal ratio in the repeat runs, not every such curve was filed as active; the % refers to the signal ratio; note: potency is the fitted concentration of half-maximal effect). The method, boiled down:
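Dexamethasone (5 nM final) stimulated a stably integrated GRE-beta-lactamase reporter in HeLa cells during 18 h co-incubation with compounds; signal was quantified as fluorescence intensity of B/G FRET substrate after 2 h.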

The nature of assay [18]: qHTS assay for small molecule disruptors of the mitochondrial membrane potential (AID 720635). Note: potency is the fitted concentration of half-maximal effect. A digest of the protocol: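 HepG2 cells exposed to compound 1 hr at 37C, then Mito-MPS dye 30 min. Ratio read of aggregate (540/590 nm) versus monomer (490/535 nm) fluorescence.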
Assay [19] deals with Glucocorticoid receptor (Homo sapiens) (UniProt P04150). The assay can be described thus: qHTS assay to identify small molecule agonists of the glucocorticoid receptor (GR) signaling pathway (AID 720691; active = well fitted activation curve with a large enough effect in the signal ratio in the repeat runs, not every such curve was filed as active; the % refers to the signal ratio). The method, boiled down: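 Reporter read-out: fluorescence intensity following 2 h room-temperature LiveBLAzer B/G FRET substrate loading. Prior step: GR-bla HeLa cells held 4 h, then treated 18 h at 37 C.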

Assay [20] in a line: qHTS assay for small molecule agonists of the p53 signaling pathway (AID 651631; calls by dose curve; note: nearly all actives have a fitted effect of over 15% in size). A digest of the protocol: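 HCT-116 cells carrying a stable p53 response element–beta-lactamase reporter were plated, rested 5 h at 37 °C, then exposed to compound in DMSO for 16 h at 37 °C; reporter activity was read as FRET substrate fluorescence after 2 h at room temperature.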

Glucocorticoid receptor (Homo sapiens), sequence (P04150 whole entry, looked up): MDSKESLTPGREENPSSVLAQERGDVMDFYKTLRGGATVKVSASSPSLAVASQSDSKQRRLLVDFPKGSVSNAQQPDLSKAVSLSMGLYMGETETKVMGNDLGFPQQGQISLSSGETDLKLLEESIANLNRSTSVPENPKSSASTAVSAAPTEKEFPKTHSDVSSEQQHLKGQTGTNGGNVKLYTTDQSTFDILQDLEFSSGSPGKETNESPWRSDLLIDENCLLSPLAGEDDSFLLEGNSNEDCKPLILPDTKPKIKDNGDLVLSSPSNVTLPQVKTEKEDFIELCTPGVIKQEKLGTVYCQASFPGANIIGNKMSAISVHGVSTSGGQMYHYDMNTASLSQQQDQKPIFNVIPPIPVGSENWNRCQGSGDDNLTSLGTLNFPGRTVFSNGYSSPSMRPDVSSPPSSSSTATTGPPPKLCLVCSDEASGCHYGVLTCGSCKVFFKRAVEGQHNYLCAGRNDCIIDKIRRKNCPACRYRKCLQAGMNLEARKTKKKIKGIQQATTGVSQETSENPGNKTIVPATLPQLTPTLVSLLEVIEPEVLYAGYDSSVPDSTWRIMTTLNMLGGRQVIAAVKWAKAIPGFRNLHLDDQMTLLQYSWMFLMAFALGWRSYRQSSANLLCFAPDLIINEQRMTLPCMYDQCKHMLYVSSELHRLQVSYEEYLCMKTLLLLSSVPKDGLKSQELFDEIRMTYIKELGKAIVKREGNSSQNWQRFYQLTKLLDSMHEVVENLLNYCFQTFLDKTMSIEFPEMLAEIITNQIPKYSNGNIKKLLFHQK

For the compound `C[C@]12CC[C@H](O)CC1=CC[C@@H]1[C@@H]2CC[C@]2(C)C(=O)CC[C@@H]12`, the Potency result in [1], in assay [2], in assay [3] and in [4] was “inactive” in each case. Also, the result in assay [5], in assay [6], in [7], in assay [8], in [9] and in assay [10] was inactive. Further, the compound was called inactive in assay [11], in [12], in assay [13], in [14], in assay [15] and in assay [16]. Besides, in assay [17], the Potency is 43.7 µM (active) and 43.6 µM (active).
`O=C(O)c1cc(Oc2ccc(C(F)(F)F)cc2Cl)ccc1[N+](=O)[O-]`: the Potency result in assay [1], in assay [2], in assay [3], in assay [4], in [18] and in [17] was “inactive” each time. The compound was called inactive in assay [5], in assay [6], in [7], in assay [8], in assay [9] and in [10]. Besides, the outcome in [11], in assay [13], in [14], in assay [15], in assay [16] and in assay [19] was inactive.
For the compound `Oc1c(Br)cc(Br)cc1Br`, the Potency entry in assay [1], in assay [2], in [3] and in [4] was “inactive” each time. In addition, the Potency in [18] was 48.7 µM (active) and 54.5 µM (active). For the same compound, the compound was classed as inactive in assay [5], in [6], in [7], in assay [8], in assay [9] and in assay [10]. Also, the compound was classed as inactive in assay [11], in assay [12], in assay [13], in assay [14], in [15] and in [16].
Regarding `CN1C(=O)CCS(=O)(=O)C1c1ccc(Cl)cc1` (centres undefined), the Potency entry in assay [1], in [3], in assay [4], in assay [18] and in assay [17] was “inactive” throughout. In addition, the result in assay [5], in assay [6], in [7], in assay [8], in assay [9] and in assay [10] was inactive. For the same compound, the outcome in assay [11], in assay [12], in assay [13], in [14], in assay [15] and in assay [16] was inactive. Also, the outcome in [19] was inactive.
For `CN(C)C(=O)Cl`, the Potency result in [1], in [2], in assay [3], in assay [4], in assay [18] and in [17] was “inactive” in each case. Further, the compound was called inactive in assay [5], in [6], in assay [7], in [8], in assay [9] and in assay [10]. Moreover, the result in [11], in assay [12], in assay [13], in assay [14], in assay [15] and in assay [16] was inactive. Moreover, in assay [19], the outcome was inactive.
In the case of `OCCCCO`, the Potency result in assay [20], in assay [2], in assay [3], in assay [4], in assay [18] and in assay [17] was “inactive” throughout. Also, the call in assay [5], in assay [6], in assay [7], in [8], in assay [9] and in assay [10] was inactive. The compound was called inactive in assay [11], in assay [13], in assay [14], in assay [15], in assay [16] and in assay [19].
Take `C/C=C/c1ccc2c(c1)OCO2`: the Potency entry in [20], in assay [2], in assay [3] and in assay [4] was “inactive” in each case. In assay [18], the Potency is 62.3 µM (active). Besides, the outcome in assay [5], in [6], in assay [7], in [8], in assay [9] and in assay [10] was inactive. Further, the outcome in assay [11], in assay [12], in assay [13], in assay [14], in [15] and in [16] was inactive.
